Hit rate of the full screen: of about 5,500 compounds, about 2,000 (36%) were called active. About 18% were inconclusive and are not listed. The list shows a part of the results. A number with no mark means an inactive call. No stated cut-off is given here; in the data, active means normalized growth mostly below about 0.91 (no sharp cut-off); inconclusive means no clear call, values can overlap the other calls; inactive means mostly above about 0.92.
Assay: chemical genetic growth profiling, strain panel (AID 1159580);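 further: tested at 20 µM; growth read once vehicle control cultures reached saturation at 30 °C; 1 = growth at the plate median or of vehicle wells; lower values mean less growth of the strain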
Conditions: S. cerevisiae deletion strains, growth OD

SMILES: CCOP(=S)(OCC)Oc1nc(Cl)c(Cl)cc1Cl
- normalized growth (locus YAL013W, strain DEP1, active compounds read low): 1.01
- normalized growth (locus YAL021C, strain ccr4, active compounds read low): 0.974
- normalized growth (locus YAL026C, strain drs2, active compounds read low): 0.941
- normalized growth (locus YAL030W, strain snc1, active compounds read low): 0.951
- normalized growth (locus YBL061C, strain skt5, active compounds read low): 0.964
- normalized growth (locus YBR009C, strain hhf1, active compounds read low): 0.873 (active)
- normalized growth (locus YBR021W, strain FUR4, active compounds read low): 1.01
- normalized growth (locus YBR023C, strain chs3, active compounds read low): 0.963
- normalized growth (locus YBR171W, strain sec66, active compounds read low): 0.95
- normalized growth (locus YBR229C, strain ROT2, active compounds read low): 0.997
- normalized growth (locus YBR231C, strain swc5, active compounds read low): 0.963
- normalized growth (locus YBR279W, strain paf1, active compounds read low): 0.98
- normalized growth (locus YCL011C, strain gbp2, active compounds read low): 0.938
- normalized growth (locus YCL016C, strain dcc1, active compounds read low): 0.981
- normalized growth (locus YCL029C, strain bik1, active compounds read low): 0.99
- normalized growth (locus YCL069W, strain vba3, active compounds read low): 0.972
- normalized growth (locus YCR088W, strain abp1, active compounds read low): 0.951
- normalized growth (locus YDL005C, strain med2, active compounds read low): 0.968
- normalized growth (locus YDL035C, strain GPR1, active compounds read low): 1.03
- normalized growth (locus YDL040C, strain nat1, active compounds read low): 0.955
- normalized growth (locus YDL074C, strain BRE1, active compounds read low): 0.985
- normalized growth (locus YDL101C, strain DUN1, active compounds read low): 1.01
- normalized growth (locus YDL134C, strain PPH21, active compounds read low): 0.988
- normalized growth (locus YDL185W, strain tfp1, active compounds read low): 0.994
- normalized growth (locus YDL192W, strain arf1, active compounds read low): 0.989
- normalized growth (locus YDR001C, strain nth1, active compounds read low): 0.948
- normalized growth (locus YDR069C, strain doa4, active compounds read low): 0.949
- normalized growth (locus YDR101C, strain arx1, active compounds read low): 0.981
- normalized growth (locus YDR137W, strain rgp1, active compounds read low): 0.832 (active)
- normalized growth (locus YDR150W, strain NUM1, active compounds read low): 1.01
- normalized growth (locus YDR159W, strain sac3, active compounds read low): 0.952
- normalized growth (locus YDR162C, strain NBP2, active compounds read low): 1.01
- normalized growth (locus YDR195W, strain ref2): 1.03
- normalized growth (locus YDR297W, strain sur2, active compounds read low): 0.957
- normalized growth (locus YDR318W, strain mcm21, active compounds read low): 0.981
- normalized growth (locus YDR334W, strain swr1, active compounds read low): 0.947
- normalized growth (locus YDR335W, strain msn5, active compounds read low): 0.973
- normalized growth (locus YDR388W, active compounds read low): 0.986
- normalized growth (locus YDR392W, strain spt3, active compounds read low): 0.615 (active)
- normalized growth (locus YDR502C, strain sam2, active compounds read low): 0.988
- normalized growth (locus YEL003W, strain gim4, active compounds read low): 0.964
- normalized growth (locus YEL037C, strain rad23, active compounds read low): 0.959
- normalized growth (locus YEL061C, strain CIN8 (second series), active compounds read low): 0.957
- normalized growth (locus YEL061C, strain CIN8, active compounds read low): 1
- normalized growth (locus YER015W, strain faa2, active compounds read low): 0.964
- normalized growth (locus YER016W, strain bim1, active compounds read low): 0.973
- normalized growth (locus YER110C, active compounds read low): 0.993
- normalized growth (locus YER111C, strain swi4, active compounds read low): 0.958
- normalized growth (locus YER155C, strain BEM2 (second series), active compounds read low): 0.748 (active)
- normalized growth (locus YER155C, strain BEM2, active compounds read low): 1
- normalized growth (locus YER167W, strain BCK2, active compounds read low): 1.01
- normalized growth (locus YFR010W, strain ubp6, active compounds read low): 0.961
- normalized growth (locus YGL078C, strain dbp3, active compounds read low): 0.98
- normalized growth (locus YGL086W, strain mad1, active compounds read low): 0.987
- normalized growth (locus YGL167C, strain pmr1, active compounds read low): 0.947
- normalized growth (locus YGL173C, strain kem1, active compounds read low): 0.977
- normalized growth (locus YGL227W, strain vid30, active compounds read low): 0.935
- normalized growth (locus YGL240W, strain doc1, active compounds read low): 0.949
- normalized growth (locus YGL248W, strain PDE1, active compounds read low): 1.01
- normalized growth (locus YGL253W, strain hxk2, active compounds read low): 0.948
- normalized growth (locus YGR078C, strain PAC10, active compounds read low): 0.987
- normalized growth (locus YGR135W, strain pre9, active compounds read low): 0.986
- normalized growth (locus YGR229C, strain SMI1, active compounds read low): 0.98
- normalized growth (locus YGR252W, strain gcn5, active compounds read low): 0.976
- normalized growth (locus YHR013C, strain ard1, active compounds read low): 1.07
- normalized growth (locus YHR027C, strain rpn1, active compounds read low): 0.966
- normalized growth (locus YHR030C, strain SLT2, active compounds read low): 1.01
- normalized growth (locus YHR079C, strain IRE1 (second series), active compounds read low): 0.991
- normalized growth (locus YHR094C, strain hxt1, active compounds read low): 0.983
- normalized growth (locus YHR129C, strain ARP1, active compounds read low): 0.995
- normalized growth (locus YHR142W, strain chs7, active compounds read low): 0.847 (active)
- normalized growth (locus YHR200W, strain rpn10, active compounds read low): 0.986
- normalized growth (locus YIL066C, strain RNR3, active compounds read low): 0.991
- normalized growth (locus YIL073C, strain SPO22, active compounds read low): 0.961
- normalized growth (locus YIL125W, strain kgd1, active compounds read low): 0.981
- normalized growth (locus YIR030C, strain dcg1, active compounds read low): 0.991
- normalized growth (locus YJL092W, strain hpr5, active compounds read low): 0.959
- normalized growth (locus YJL095W, strain BCK1 (second series), active compounds read low): 0.949
- normalized growth (locus YJL095W, strain BCK1, active compounds read low): 0.973
- normalized growth (locus YJL115W, strain asf1, active compounds read low): 0.971
- normalized growth (locus YJL129C, strain trk1, active compounds read low): 0.921
- normalized growth (locus YJL134W, strain LCB3, active compounds read low): 1.01
- normalized growth (locus YJL154C, strain vps35, active compounds read low): 0.937
- normalized growth (locus YJL164C, strain tpk1, active compounds read low): 0.914 (active)
- normalized growth (locus YJL166W, strain qcr8, active compounds read low): 0.961
- normalized growth (locus YJL168C, strain set2, active compounds read low): 0.988
- normalized growth (locus YJL187C, strain SWE1 (second series), active compounds read low): 0.996
- normalized growth (locus YJR043C, strain POL32, active compounds read low): 1.02
